PI5P4K alpha inh: qHTS for Inhibitors of phosphatidylinositol 5-phosphate 4-kinase (PI5P4K) | PI5P4Kalpha enzyme, ADP-Glo luminescence, 60 min; active compounds read low | Phosphatidylinositol 5-phosphate 4-kinase type-2 alpha (Homo sapiens), P48426 | 330,000 tested, 1.2% active | max response, %; active = max response of -50% or lower; inconclusive = between -30% and -50%; inactive = -30% or higher; note: value at the top dose of about 77 µM; % is set by controls: 0 for no effect and ±100 for the full control effect
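Quantitative HTS of the MLSMR library against PI5P4Kalpha with substrate. ATP added last at 5 microM final; room temperature, 60 minutes. Remaining ATP depleted, ADP converted and read as luminescence.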
PI4K2A block: qHTS for small molecular inhibitors of PI4K2A | Phosphatidylinositol 4-kinase type 2-alpha (Homo sapiens), Q9BTU6 | purified PI4K2A, ADP-Glo luminescence, 1 h; active compounds read low | activity change, negative = inhibition, % at 76.9 µM | 420,000 tested, 0.13% active; in the data active = activity change below about -50%; inconclusive = mostly about -30% to -49%;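 note: -100% = wells without enzyme as full effect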
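PI4K2A activity was measured by ADP-Glo luminescence: enzyme (4 ug/mL stock) and phosphatidylinositol (1.2 mM stock) in Tris pH 7.5/MgCl2/EGTA/Triton X-100 buffer were reacted with ATP (300 microM stock) for one hour at ambient temperature.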
Tb PGK inh: qHTS Assay to Find Inhibitors of Phosphoglycerate Kinase; Phosphoglycerate kinase, glycosomal (Trypanosoma brucei brucei), P07378; PGK/GAPDH coupled, Kinase-Glo luminescence, 60 min; Potency, µM (titrated, usually from 57.5 µM), for the others: at the highest dose activity change, negative = inhibition, most hits filed as inhibitors; 380,000 tested, 0.043% active; note: potency is the fitted concentration of half-maximal effect; % is set by controls: 0 for no effect and ±100 for the full control effect; nearly all actives have a fitted effect of over 60% in size
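Luminescent ATP detection (Kinase-Glo Plus) follows a 60-minute room-temperature incubation, with wells lacking PGK as controls. Buffer: 100 mM TEA (pH 7.6), 5 mM MgCl2, 0.01% Tween-20. Coupling enzyme GAPDH (100 nM final) supplies unstable 1,3-BPG in-well.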
Tb PFK inh-1: qHTS Assay to Find Inhibitors of T. brucei phosphofructokinase; T. brucei PFK, ADP-Glo luminescence; Potency, µM (series often up to 57.5 µM), inactives show top-dose activity, negative = inhibition, usual class: inhibitors; 330,000 tested, 0.17% active; AID 485367, 2010;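 note: potency is the fitted concentration of half-maximal effect; 0% = uninhibited 1x PFK enzyme wells and -100% = no-enzyme wells; nearly all actives have a fitted effect of over 60% in size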
Target sequence (O15648 whole entry, looked up): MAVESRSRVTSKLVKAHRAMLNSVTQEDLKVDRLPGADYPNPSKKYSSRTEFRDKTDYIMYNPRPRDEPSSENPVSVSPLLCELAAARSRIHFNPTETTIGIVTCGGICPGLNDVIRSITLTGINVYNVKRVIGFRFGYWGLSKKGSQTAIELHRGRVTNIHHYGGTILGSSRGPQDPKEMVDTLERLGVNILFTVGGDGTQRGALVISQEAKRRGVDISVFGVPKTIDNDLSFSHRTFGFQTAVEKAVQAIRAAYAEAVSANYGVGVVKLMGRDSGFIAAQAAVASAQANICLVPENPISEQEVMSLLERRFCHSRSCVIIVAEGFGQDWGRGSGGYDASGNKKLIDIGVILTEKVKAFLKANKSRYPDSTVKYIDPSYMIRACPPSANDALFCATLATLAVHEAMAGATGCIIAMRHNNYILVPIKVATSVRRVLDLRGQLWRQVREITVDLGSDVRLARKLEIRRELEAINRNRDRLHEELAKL
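In TEA buffer at pH 8.0 with 5 mM MgCl2, enzyme (1.25 nM) converted F6P (0.5 mM) and ATP (0.1 mM) for 45 min at room temperature. ADP product was read by luciferase luminescence.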
Pin1 inh: qHTS Assay to Find Inhibitors of Pin1; Peptidyl-prolyl cis-trans isomerase NIMA-interacting 1 (Homo sapiens), Q13526; Pin1 FP peptide displacement, HiFluor488, 10 min; Potency, µM (highest dose often 115 µM), for inactives: top-dose activity, negative = inhibition, hits mostly inhibitors; 390,000 tested, 0.009% active; active = well fitted inhibition curve with a large enough effect in the polarisation, with a control signal flat, not every such curve was filed as active; inconclusive = small, poorly fitted or top-dose-only effect, or effect the other way, or a change in a side signal; inactive = no such curve, though single readings can be large or run the other way; the % refers to the polarisation; note: potency is the fitted concentration of half-maximal effect; % is set by controls: 0 for no effect and ±100 for the full control effect
Target sequence (Q13526 whole entry, looked up): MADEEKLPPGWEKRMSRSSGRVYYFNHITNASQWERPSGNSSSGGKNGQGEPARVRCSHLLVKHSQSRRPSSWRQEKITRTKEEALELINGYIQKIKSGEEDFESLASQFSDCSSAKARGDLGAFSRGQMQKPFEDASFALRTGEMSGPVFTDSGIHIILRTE
Tb PFK KinaseGlo: Tb PFK orthogonal confirmatory assay using ATP depletion (Kinase-Glo Plus) as an alternative measure of Tb PFK activity: Hit Validation; shares compounds with Tb PFK inh-1; Tb PFK enzyme, ATP depletion, Kinase-Glo Plus luminescence; Potency, µM (series often up to 57.5 µM), without a hit: top-dose inhibition; 1,100 tested, 47% active; AID 504636, 2011; calls by dose curve; note: potency is the fitted concentration of half-maximal effect; nearly all actives have a fitted effect of over 60% in size
Tb PFK inh-2: Inhibitors of T. brucei phosphofructokinase: Hit Validation | Potency, µM (series often up to 57.5 µM), inactives show at the highest dose activity change, negative = inhibition, usual class: inhibitors | AID 504637, 2011 | shares compounds with Tb PFK inh-1 | purified T. brucei PFK, ADP-Glo luminescence, 45 min | 1,100 tested, 41% active;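 note: potency is the fitted concentration of half-maximal effect; plate controls were full PFK enzyme control for no effect and no enzyme control for full effect; nearly all actives have a fitted effect of over 60% in size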
* = called active by the depositor; i = inactive; ? = inconclusive; · = no result given; [ ] = dose if it differs, or a comment. This excerpt belongs to a sample that is enriched for hits. Unless noted, calls come from the whole dose curve; as a rule, active = well fitted curve in the direction sought with a large enough effect; inconclusive = small, poorly fitted or top-dose-only effect, or another doubt; inactive = no such curve, though single readings can be large; an effect the other way counts as inactive or inconclusive.

SMILES | PI5P4K alpha inh | PI4K2A block | Tb PGK inh | Tb PFK inh-1 | Pin1 inh | Tb PFK KinaseGlo | Tb PFK inh-2
C[C@H](N)[C@H](O)c1ccc(O)c(O)c1 | · | -22 | · | · | · | · | ·
Oc1ccc2c3c1O[C@H]1c4oc5ccccc5c4C[C@@]4(O)C(C2)N(CC2CC2)CCC314 (stereo partly drawn) | · | 0 | · | · | · | · | ·
COc1cccc(C(=O)c2cn(CC(=O)Nc3cc(Cl)c(OC)cc3OC)c3nc(C)ccc3c2=O)c1 | · | -10 | i | · | ? | · | ·
Cc1ccc(Cl)c(O)c1 | · | 2 | · | · | · | · | ·
O=C(O)c1cccc(-n2sc3ccccc3c2=O)c1 | -103* | -20 | -10% | 6µM* | -14% | 15µM* | 17µM*
C[C@H](NC(=O)OCc1ccccc1)[P+](=O)O | · | -6 | · | · | · | · | ·
O=C(Nc1ccc(F)c([N+](=O)[O-])c1)c1cccn(Cc2ccccc2)c1=O | · | 0 | 7% | · | -7% | · | ·
CC(=O)Nc1cc([As](=O)(O)O)ccc1O | 3 | 5 | -8% | ? | -1% | ? | ?
CN1CCc2cccc3c2[C@@H]1Cc1ccc(O)c(O)c1-3 | -61* | -10 | -8% | 4.3µM* | -10% | 1.7µM* | 6µM*
CCOC(=O)c1c(/N=C/C2C(=O)NC(=S)NC2=O)sc2c1CCC2 | -78* | 4 | -1% | 5% | ? | · | ·
O=C1NC(=O)N(c2ccccc2)C(=O)/C1=C\C=C\c1ccccc1 | ? | -10 | -1% | -4% | 10% | · | ·
Cc1ccc(-c2ccc(C3C(C#N)=C(N)Oc4n[nH]c(C)c43)o2)cc1 (stereo not drawn) | · | -4 | 7% | ? | ? | ? | -17%
COc1ccc(C(=O)Nc2nnc(CC(=O)N/N=C/c3ccc(O)cc3O)s2)cc1 | · | · | · | ? | · | -27% | ?
Cc1cc(/C=C2/C(=O)NC(=O)N(Cc3ccco3)C2=O)c(C)n1-c1ccccc1O | ? | -3 | -13% | -11% | ? | · | ·
O=c1[nH]c(=O)n(C2CCCCC2)c(O)c1C1=Nc2ccccc2SC(c2ccc(Cl)cc2)C1 (stereo not drawn) | · | -4 | · | · | ? | · | ·
Cc1c(Cl)cccc1NC(=O)C(=O)NNC(=O)c1ccccc1F | 11 | -3 | i | ? | 2% | -27% | ?
COc1ccc(OCC(=O)N2CCN(Cc3c[nH]c4ccccc34)CC2)cc1 | -6 | 7 | -5% | -4% | 2% | · | ·
Cc1ccc(C(=O)O)cc1NC(=S)NC(=O)Cc1ccccc1 | 1 | -2 | -8% | ? | -12% | -27% | ?
Cc1ccc(/C=c2\sc3nc(-c4ccco4)nn3c2=O)o1 | -69* | 1 | ? | 21µM* | ? | ? | ?
CC(=O)c1ccc(NC(=S)Nc2ccc(Br)c(Cl)c2)cc1 | 0 | 6 | -8% | 12µM* | 6% | 30µM* | ?
COC(=O)c1sc(NC(=O)c2cc(-c3ccccc3)nc3ccccc23)c(C#N)c1C | ? | -11 | 2% | 6.7µM* | -3% | 8.5µM* | 15µM*
COc1cccc(/C=C/c2nc3ccccc3c(=O)n2-c2ccc(Cl)cc2)c1OC | · | 0 | 8% | · | -6% | · | ·
Cc1nnc(NCCc2ccccc2)[nH]c1=O | · | -1 | -9% | ? | -2% | 24µM* | 27µM*
O=C(/C=C/c1ccc(O)c(O)c1)OC(Cc1ccc(O)c(O)c1)C(=O)O (stereo not drawn) | -10 | -5 | ? | 2.7µM* | -10% | 3.4µM* | ?
COc1ccc(-c2cc(C(=O)N3CCN(c4ccccc4OC)CC3)c3cc(C(C)C)ccc3n2)cc1 | · | 2 | 8% | · | 32% | · | ·
SMILES | PI5P4K alpha inh | PI4K2A block | Tb PGK inh | Tb PFK inh-1 | Pin1 inh | Tb PFK KinaseGlo | Tb PFK inh-2
COc1ccc(/C=C/C(=O)Nc2ccccc2C(=O)O)cc1 | -25 | -8 | 3% | ? | 3% | -31% | ?
CCc1cccc(NC(=O)C2CCN(S(=O)(=O)c3ccc(Br)s3)CC2)c1 | · | 0 | -4% | · | 34% | · | ·
COc1cc(C=NNC(=O)c2ccc(NS(=O)(=O)c3cccs3)cc2)cc(Br)c1O | -82* | -2 | -4% | ? | -1% | -25% | ?
O=C(COc1ccc(Cl)cc1)OCC(=O)c1ccc[nH]1 | -10 | -2 | -3% | ? | 10% | 18% | ?
COc1cccc(-n2c(/C=C/c3ccccc3O)nc3ccccc3c2=O)c1 | · | -2 | 9% | · | ? | · | ·
CN(c1ccc(O)cc1)c1ccc([N+](=O)[O-])c2nonc12 | 0 | -11 | -9% | · | · | · | ·
CNc1cccccc1=S | ? | ? | -7% | 12µM* | ? | ? | ?
Cc1ccc(CC(=O)NNC(=O)c2ccncc2)cc1C | ? | 4 | -2% | ? | 3% | 13µM* | 21µM*
Cc1cc(C)n2nc3nc(N4CCCCC4)nc(-c4ccco4)c3c2n1 | -56* | -23 | -4% | ? | ? | 9% | -2%
Cc1nc(SCc2ccc(Cl)c(Cl)c2)n[nH]1 | 0 | 1 | -1% | 21µM* | -6% | 12µM* | ?
O=C(NCCc1ccc(F)cc1)Nc1ccc([N+](=O)[O-])cc1 | 3 | -2 | 2% | ? | 19% | ? | ?
NC(=O)c1c(-c2cccs2)csc1N | · | -14 | 1% | ? | -4% | -30% | ?
Nc1cnn(-c2ccccc2)c(=O)c1Cl | 1 | 1 | 3% | 0% | 7% | · | ·
CC(=C\C(=O)O)/C(=C\c1cccc2ccccc12)C(=O)O | 16 | 0 | -1% | ? | -2% | -1% | -1%
O=C(O)c1cccc(-n2cccc2/C=N/O)c1 | ? | -3 | ? | 21µM* | ? | ? | ?
Cc1cc(C)c2c(=O)n(CC(=O)Nc3ccc(Cl)cc3)sc2n1 | -64* | -2 | 2% | 8.5µM* | 0% | ? | 3.8µM*
O=C(Nc1ccc(Br)cc1C(=O)c1ccccc1)c1ccccc1 | · | -1 | 2% | · | ? | · | ·
Cc1cccc(-n2c(/C=C/c3cn(C)c4ccccc34)nc3ccccc3c2=O)c1 | · | -15 | i | · | ? | · | ·
O=C(Nc1ccc2c(c1)C(=O)NC2=O)c1ccccc1Cl | -4 | -1 | -8% | ? | -2% | 12µM* | 13µM*
O=C(NNS(=O)(=O)c1ccccc1F)c1cc(-c2ccccc2)n[nH]1 | 0 | 0 | -8% | ? | -10% | -29% | ?
CC1(C)C(C(=O)NCc2ccco2)C1(C)C | 4 | 0 | -5% | -3% | -1% | · | ·

Bioassay records deposited in PubChem by National Center for Advancing Translational Sciences (NCATS).
